In PubChem BioAssay AID1159580 (chemical genetic matrix, 2015):
In all, about 5,500 compounds went through this assay and about 2,000 (36%) were called active. Another 18% or so got no clear call; they are omitted. Cut-off read from the data, not from the text of the source: active = normalized growth mostly below about 0.91 (no sharp cut-off); inconclusive = no clear call, values can overlap the other calls; inactive = mostly above about 0.92. Some of the results follow.

Assay: chemical genetic growth profiling, strain panel (AID 1159580);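 note: tested at 20 µM; growth read once vehicle control cultures reached saturation at 30 °C; 1 = growth at the plate median or of vehicle wells; lower values mean less growth of the strain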
Conditions: growth OD

Measured: normalized growth

Cc1ccccc1OCC(O)CO (stereo not given)
inactive: S. cerevisiae deletion strains, locus YJR066W, strain TOR1, stronger effect = lower value 0.913 | S. cerevisiae deletion strains, locus YJR075W, strain HOC1, stronger effect = lower value 1.04 | S. cerevisiae deletion strains, locus YKL009W, strain mrt4, stronger effect = lower value 0.987 | S. cerevisiae deletion strains, locus YKL068W, stronger effect = lower value 0.996 | S. cerevisiae deletion strains, locus YKL085W, strain MDH1 (second series), stronger effect = lower value 1.04 | S. cerevisiae deletion strains, locus YKL085W, strain MDH1, stronger effect = lower value 1.04 | S. cerevisiae deletion strains, locus YKL160W, strain elf1, stronger effect = lower value 0.986 | S. cerevisiae deletion strains, locus YKL190W, strain CNB1, stronger effect = lower value 1.01 | S. cerevisiae deletion strains, locus YKR001C, strain vps1, stronger effect = lower value 0.991 | S. cerevisiae deletion strains, locus YKR026C, strain gcn3, stronger effect = lower value 0.928 | S. cerevisiae deletion strains, locus YKR091W, strain srl3, stronger effect = lower value 0.984 | S. cerevisiae deletion strains, locus YLL001W, strain dnm1, stronger effect = lower value 0.985 | S. cerevisiae deletion strains, locus YLL026W, stronger effect = lower value 0.983 | S. cerevisiae deletion strains, locus YLL041C, strain sdh2, stronger effect = lower value 0.985 | S. cerevisiae deletion strains, locus YLR027C, strain aat2, stronger effect = lower value 0.957 | S. cerevisiae deletion strains, locus YLR039C, strain RIC1, stronger effect = lower value 1.02 | S. cerevisiae deletion strains, locus YLR058C, strain SHM2, stronger effect = lower value 1.02 | S. cerevisiae deletion strains, locus YLR102C, strain apc9, stronger effect = lower value 0.991 | S. cerevisiae deletion strains, locus YLR113W, strain HOG1, stronger effect = lower value 0.971 | S. cerevisiae deletion strains, locus YLR221C, strain rsa3, stronger effect = lower value 0.982 | S. cerevisiae deletion strains, locus YLR258W, strain gsy2, stronger effect = lower value 0.98 | S. cerevisiae deletion strains, locus YLR262C, strain YPT6 (second series), stronger effect = lower value 0.973 | S. cerevisiae deletion strains, locus YLR262C, strain YPT6, stronger effect = lower value 1.02 | S. cerevisiae deletion strains, locus YLR268W, strain sec22, stronger effect = lower value 0.996 | S. cerevisiae deletion strains, locus YLR320W, strain mms22, stronger effect = lower value 0.964 | S. cerevisiae deletion strains, locus YLR330W, strain CHS5, stronger effect = lower value 1.01 | S. cerevisiae deletion strains, locus YLR342W, strain FKS1 (second series), stronger effect = lower value 1.04 | S. cerevisiae deletion strains, locus YLR342W, strain FKS1, stronger effect = lower value 0.966 | S. cerevisiae deletion strains, locus YLR357W, strain rsc2, stronger effect = lower value 0.982 | S. cerevisiae deletion strains, locus YLR370C, strain arc18, stronger effect = lower value 0.979 | S. cerevisiae deletion strains, locus YLR371W, strain rom2, stronger effect = lower value 0.992 | S. cerevisiae deletion strains, locus YLR384C, strain iki3, stronger effect = lower value 0.992 | S. cerevisiae deletion strains, locus YLR418C, strain cdc73, stronger effect = lower value 1.01 | S. cerevisiae deletion strains, locus YML016C, strain PPZ1, stronger effect = lower value 1.02 | S. cerevisiae deletion strains, locus YML032C, strain rad52, stronger effect = lower value 0.992 | S. cerevisiae deletion strains, locus YML120C, strain ndi1, stronger effect = lower value 0.965 | S. cerevisiae deletion strains, locus YML124C, strain tub3, stronger effect = lower value 0.993 | S. cerevisiae deletion strains, locus YMR058W, strain fet3, stronger effect = lower value 0.98 | S. cerevisiae deletion strains, locus YMR078C, strain ctf18, stronger effect = lower value 0.995 | S. cerevisiae deletion strains, locus YMR125W, strain sto1, stronger effect = lower value 0.953 | S. cerevisiae deletion strains, locus YMR129W, stronger effect = lower value 0.99 | S. cerevisiae deletion strains, locus YMR205C, strain PFK2, stronger effect = lower value 0.975 | S. cerevisiae deletion strains, locus YMR223W, strain ubp8, stronger effect = lower value 0.991 | S. cerevisiae deletion strains, locus YMR231W, strain pep5, stronger effect = lower value 0.988 | S. cerevisiae deletion strains, locus YMR263W, strain SAP30, stronger effect = lower value 1.03 | S. cerevisiae deletion strains, locus YMR307W, strain GAS1, stronger effect = lower value 1.09 | S. cerevisiae deletion strains, locus YNL067W, strain RPL9B, stronger effect = lower value 1.03 | S. cerevisiae deletion strains, locus YNL071W, strain lat1, stronger effect = lower value 0.977 | S. cerevisiae deletion strains, locus YNL183C, strain NPR1, stronger effect = lower value 0.919 | S. cerevisiae deletion strains, locus YNL209W, strain ssb2, stronger effect = lower value 0.984 | S. cerevisiae deletion strains, locus YNL233W, strain BNI4, stronger effect = lower value 1.04 | S. cerevisiae deletion strains, locus YNL248C, strain rpa49, stronger effect = lower value 0.977 | S. cerevisiae deletion strains, locus YNL250W, strain rad50, stronger effect = lower value 0.995 | S. cerevisiae deletion strains, locus YNL271C, strain bni1, stronger effect = lower value 0.989 | S. cerevisiae deletion strains, locus YNL298W, strain CLA4, stronger effect = lower value 0.993 | S. cerevisiae deletion strains, locus YNL307C, strain MCK1, stronger effect = lower value 0.994 | S. cerevisiae deletion strains, locus YNL322C, strain KRE1 (second series), stronger effect = lower value 0.979 | S. cerevisiae deletion strains, locus YNL322C, strain KRE1, stronger effect = lower value 1.01 | S. cerevisiae deletion strains, locus YNR049C, strain mso1, stronger effect = lower value 0.955 | S. cerevisiae deletion strains, locus YNR052C, strain pop2, stronger effect = lower value 0.991 | S. cerevisiae deletion strains, locus YOL006C, strain TOP1, stronger effect = lower value 1.11 | S. cerevisiae deletion strains, locus YOL012C, strain htz1 0.987 | S. cerevisiae deletion strains, locus YOL147C, strain pex11, stronger effect = lower value 0.992 | S. cerevisiae deletion strains, locus YOR001W, strain rrp6, stronger effect = lower value 0.963 | S. cerevisiae deletion strains, locus YOR061W, strain CKA2, stronger effect = lower value 1.02 | S. cerevisiae deletion strains, locus YOR069W, strain VPS5, stronger effect = lower value 1.01 | S. cerevisiae deletion strains, locus YOR070C, strain gyp1, stronger effect = lower value 0.969 | S. cerevisiae deletion strains, locus YOR080W, strain dia2, stronger effect = lower value 0.968 | S. cerevisiae deletion strains, locus YOR083W, strain WHI5, stronger effect = lower value 0.967 | S. cerevisiae deletion strains, locus YOR106W, strain vam3, stronger effect = lower value 0.96 | S. cerevisiae deletion strains, locus YOR136W, strain idh2, stronger effect = lower value 0.998 | S. cerevisiae deletion strains, locus YOR144C, strain elg1, stronger effect = lower value 0.99 | S. cerevisiae deletion strains, locus YOR184W, strain ser1, stronger effect = lower value 1.01 | S. cerevisiae deletion strains, locus YOR231W, strain MKK1, stronger effect = lower value 0.974 | S. cerevisiae deletion strains, locus YOR265W, strain rbl2, stronger effect = lower value 0.968 | S. cerevisiae deletion strains, locus YOR270C, strain vph1, stronger effect = lower value 0.911 | S. cerevisiae deletion strains, locus YOR290C, strain snf2, stronger effect = lower value 0.969 | S. cerevisiae deletion strains, locus YOR316C, strain cot1, stronger effect = lower value 0.992 | S. cerevisiae deletion strains, locus YPL051W, strain arl3, stronger effect = lower value 0.981 | S. cerevisiae deletion strains, locus YPL055C, strain LGE1, stronger effect = lower value 1.07 | S. cerevisiae deletion strains, locus YPL078C, strain atp4, stronger effect = lower value 0.971 | S. cerevisiae deletion strains, locus YPL106C, strain sse1, stronger effect = lower value 0.958 | S. cerevisiae deletion strains, locus YPL240C, strain hsp82, stronger effect = lower value 0.992 | S. cerevisiae deletion strains, locus YPL256C, strain CLN2, stronger effect = lower value 0.974 | S. cerevisiae deletion strains, locus YPR119W, strain clb2, stronger effect = lower value 0.997 | S. cerevisiae deletion strains, locus YPR141C, strain kar3, stronger effect = lower value 0.989 | S. cerevisiae deletion strains, locus YPR163C, strain tif3, stronger effect = lower value 0.991 | S. cerevisiae deletion strains, locus YPR167C, strain met16, stronger effect = lower value 0.998 | S. cerevisiae deletion strains, strain wtn01, stronger effect = lower value 1 | S. cerevisiae strains, strain wild type, stronger effect = lower value 1.02
